# Measured values reported in PMC5540273 (PLoS ONE, 2017).
# Read-outs that look alike come from different tables or passages of the source.
# Tests used:
# CSNK1G1 = details: concentration: 1 μM, replicates: in singlicate; n = 1
# CSNK1G2 = details: concentration: 1 μM, replicates: in singlicate; n = 1
# CSNK1G3 = details: concentration: 1 μM, replicates: in singlicate; n = 1
# CSNK2A1 = details: n = 1
# CSNK2A2 = details: n = 1
# CTK = tested on: T1, CTK; details: concentration: 1 μM, replicates: in singlicate; n = 1
# T1 construct: gene MATK
# DAPK1 = details: concentration: 1 μM, replicates: in singlicate; n = 1
# DAPK2 = details: concentration: 1 μM, replicates: in singlicate; n = 1
# DAPK3 = details: concentration: 1 μM, replicates: in singlicate; n = 1
# DCAMKL1 = tested on: T2, DCAMKL1; details: concentration: 1 μM, replicates: in singlicate; n = 1
# T2 construct: gene DCLK1
# [1] = concentration: 1 μM, replicates: in singlicate
# 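Further: KINOMEscan kinase panel screen.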
SMILES,%Inh (CSNK1G1) [%],%Inh (CSNK1G2) [%],%Inh (CSNK1G3) [%],%Inh (CSNK2A1; [1]) [%],%Inh (CSNK2A2; [1]) [%],%Inh (CTK) [%],%Inh (DAPK1) [%],%Inh (DAPK2) [%],%Inh (DAPK3) [%],%Inh (DCAMKL1) [%],%Inh (CSNK2A1; 1 µM) [%],%Inh (CSNK2A2; 1 µM) [%]
Cc1cc(-c2c(-c3ccc(F)cc3)ncn2CCCN2CCOCC2)nc(N)n1 [SB-222517],0,8,0,0,0,0,0,21,38,40,,
COc1cccc(CC(=O)N2CCc3cc(-c4cn(C)c5ncnc(N)c45)ccc32)c1 [GSK2608899],23,5,29,14,15,0,2,0,21,26,,
CN(C)CCOc1ccc(-c2cc(-c3ccc(Cl)c(O)c3)c(-c3ccncc3)[nH]2)cc1.Cl.Cl [SB-684387],36,0,37,24,32,3,14,0,22,21,,
O=C(Nc1n[nH]c2nc(-c3ccccc3)ccc12)C1CC1 [SB-708999],0,0,68,23,75,0,0,11,4,4,,
COc1cccc(-c2nc(-c3ccccc3)[nH]c2-c2ccncc2)c1 [SB-610250],0,0,22,0,0,0,0,0,19,14,,
COC(=O)Nc1nc2ccc(Oc3ccc(NC(=O)Nc4cc(C(F)(F)F)ccc4F)cc3)cc2[nH]1.Cl [GW654607],0,0,24,0,2,0,2,0,11,16,,
Cl.N#CCc1ccc(Nc2nccc(Nc3ccc(Oc4ccccc4)cc3)n2)cc1 [GW639905],1,0,8,0,9,28,0,60,40,12,,
Cc1ccc(O)cc1Nc1ccnc2ccc(C(C)(C)C)cc12 [GW856805],19,5,0,1,7,21,13,8,7,2,,
Cc1cc(-c2ccnc(Nc3cccc(C#N)c3)n2)cc(C)c1O [GSK1440913],17,12,55,40,46,4,20,9,5,8,,
Cc1ccccc1CC(=O)N1CCc2cc(-c3cn(C)c4ncnc(N)c34)ccc21 [GSK2603346],12,5,17,30,15,14,0,0,0,0,,
CCNC(=O)/C=C/c1n[nH]c2cc(Sc3ccccc3C(=O)NC)ccc12,13,0,13,24,0,6,13,8,15,0,,
Fc1cc(Cl)ccc1Nc1ccnc2cc(-c3ccc(CN4CCOCC4)o3)ccc12 [GW560109],7,0,7,0,86,28,0,0,10,12,,
Cn1cc(-c2cnc(N)c3c(-c4ccc5c(c4)CCN5C(=O)Cc4ccccc4)csc23)cn1 [GSK2593074],21,7,22,,,62,38,21,7,0,0,1
CN(c1ccc2c(c1)nc(NCc1ccccc1)n2C)c1ccnc(Nc2ccc(CS(C)(=O)=O)cc2)n1.Cl [GW811603],0,4,0,16,8,5,13,0,0,0,,
O=C(Nc1n[nH]c2cc(-c3cccs3)ccc12)C1CC1 [SB-731284],0,0,0,62,80,45,12,2,3,12,,
CC(=O)Nc1cn2nc(Oc3cccc(NC(=O)c4cccc(C(F)(F)F)c4)c3)ccc2n1,3,0,41,0,0,0,0,1,6,20,,
CN(C)CCNS(=O)(=O)c1ccc(-c2ccnc3[nH]ccc23)cc1 [GSK977620],0,0,5,30,11,0,76,44,88,18,,
N#Cc1cnc2cc(-c3cnc(CNCCN4CCOCC4)s3)ccc2c1Nc1ccc(Oc2ccccc2)cc1 [GW664114],19,0,25,0,5,26,26,0,2,19,,
COc1ccc(C2=C(Nc3cccc(O)c3)C(=O)NC2=O)cc1 [SB-390766],4,0,19,0,19,1,0,0,52,13,,
COc1cc(Nc2ccnc3cc(-c4ccncc4)ccc23)cc(OC)c1OC.Cl [GW494610],0,0,7,7,0,0,0,0,9,0,,
Nc1cccc(-c2ccc3c(N)n[nH]c3c2)c1 [GSK2193613],13,0,18,27,61,0,0,6,4,13,,
Nc1ncc(-c2cn[nH]c2)c2scc(-c3ccc4c(c3)CCN4C(=O)Cc3ccccc3)c12 [GSK2593067],6,24,27,11,0,12,0,0,22,0,,
Cc1ccc(Nc2ccnc(Nc3ccc(C)c(F)c3)n2)cc1O.Cl [GW582868],0,0,0,0,9,0,0,0,4,11,,
Cl.Cl.NCC(NC(=O)c1cc(-c2cccnc2)c(-c2ccnc3[nH]ccc23)s1)c1ccccc1 (stereo not drawn) [GSK1323434],39,63,68,32,40,0,59,21,27,21,,
CC(C)c1nc(-c2ccc(F)c(NS(=O)(=O)c3c(F)cccc3F)c2)c(-c2ccnc(Nc3ccc(N4CCOCC4)nc3)n2)s1 [GSK1804250],7,4,12,10,0,30,14,5,20,12,,
Cn1cc(-c2ccc3c(c2)CCN3C(=O)Cc2cc(F)cc(C(F)(F)F)c2)c2c(N)ncnc21 [GSK2635225],22,12,15,2,0,0,21,6,19,3,,
CC(C)NCC(Cc1ccccc1)NC(=O)c1cc(Br)c(-c2ccnc3[nH]ccc23)s1.Cl.Cl (stereo not drawn) [GSK1383281],13,14,29,59,46,0,18,0,37,34,,
Nc1ncnc2scc(-c3ccc(NC(=O)Cc4cc(F)ccc4F)cc3)c12.O=C(O)C(F)(F)F [SB-731254-M],26,36,40,13,14,67,0,100,100,27,,
Cc1cccc(Nc2nc(N[C@H]3CCCC[C@H]3N)ncc2C(N)=O)c1.Cl [GSK986310],21,0,37,36,25,0,86,70,59,32,,
CN(c1ccc(NC(=O)Nc2cccc(Cl)c2)cc1)c1ccnc(N)n1.Cl [GW830707],12,0,0,0,0,13,0,0,0,0,,
